Laboratory results reported in PubChem BioAssay (Tox21).
Records with an inconclusive call do not appear. Entries that show only a call come without a potency. The source made the active and inactive calls. Calls come from the whole dose curve; as a rule, active = well fitted cell-killing curve with a large enough effect in the repeat runs; inconclusive = weak or mixed curves, or effect the other way; inactive = flat fitted curve, though single readings scatter.

Columns and labels:
[1] = cAMP Responsive Elements (CRE) small molecule antagonists, cell-based qHTS assay: qHTS cell viability counter screen (AID 2060913); details: CRE-bla HEK293T viability, CellTiter-Glo luminescence, 5 h; series mostly up to 92.4 µM; note: nearly all actives have a fitted effect of over 40% in size
In short: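 Viability of NKH477-stimulated (0.25 uM final) CRE-bla HEK293T cells is measured by CellTiter-Glo luminescence following 3 hrs compound exposure at 37 C.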

[2] = cAMP Responsive Elements (CRE) small molecule agonists, cell-based qHTS assay: qHTS cell viability counter screen (AID 2060914); details: CRE-bla HEK293T viability, CellTiter-Glo luminescence, 5 h; series mostly up to 92.4 µM; note: nearly all actives have a fitted effect of over 50% in size
In short: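 Cytotoxicity was measured as ATP luminescence (CellTiter-Glo, 30 min at room temperature) in the same wells as the CRE-bla FRET read-out. HEK293T CRE-bla cells had 3 h compound exposure at 37C/5% CO2.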

| Structure (SMILES) | Potency [1] | Potency [2] |
| --- | --- | --- |
| CCOC(=O)C(O)c1ccccc1 (configuration not stated) | inactive | inactive |
| Clc1nc(C(Cl)(Cl)Cl)c(Cl)c(Cl)c1Cl | inactive | inactive |
| CN1CCN(C2=Nc3ccccc3Oc3ccc(Cl)cc32)CC1 | inactive | inactive |
| CO[Si](CCC1CCC2OC2C1)(OC)OC (configuration not stated) | inactive | inactive |
| Cc1ccc(C)cc1 | inactive | inactive |
| CN1Cc2c(N)cccc2C(c2ccccc2)C1 (configuration not stated) | inactive | inactive |
| CCc1ccccc1 | inactive | inactive |
| COc1cc(OC)c(C(=O)CCCN2CCCC2)c(OC)c1 | inactive | inactive |
| CCOC(=O)CC(=O)OCC | inactive | inactive |
| Cc1ccccc1 | inactive | inactive |
| C=C(C)C(=O)OC(C)C | inactive | inactive |
| COc1ccc([C@@H]2Sc3ccccc3NC(=O)[C@@H]2O)cc1 | inactive | inactive |
| Cc1ncc(CO)c(CN)c1O | inactive | inactive |
| OCc1cccc(Oc2ccccc2)c1 | inactive | inactive |
| CNS(=O)(=O)Cc1ccc2[nH]cc(CCN(C)C)c2c1 | inactive | inactive |
| N#CCc1ccccc1[N+](=O)[O-] | inactive | inactive |
| OCCOCCOCCO | inactive | inactive |
| NC(=O)c1ccc([N+](=O)[O-])cc1Cl | inactive | inactive |
| CC(=O)Nc1ccc(C)cc1C | inactive | inactive |

| Structure (SMILES) | Potency [1] | Potency [2] |
| --- | --- | --- |
| Clc1nnc(Cl)c2ccccc12 | inactive | inactive |
| SCCOCCOCCS | inactive | inactive |
| NS(=O)(=O)c1ccc(Cl)c(S(N)(=O)=O)c1 | inactive | inactive |
| CC(=O)c1ccccc1N | inactive | inactive |
| CCCCC1C(=O)N(c2ccccc2)N(c2ccccc2)C1=O | inactive | inactive |
| Cc1ccccc1N1CCN(CCc2nnc3n2CCCC3)CC1 | inactive | inactive |
| OC1CCCCC1 | inactive | inactive |
| CCN(CCC#N)c1ccc(N=Nc2ccc([N+](=O)[O-])cc2)cc1 | inactive | inactive |
| CC(C)CC(C)(O)C#CC(C)(O)CC(C)C (configuration not stated) | inactive | inactive |
| CC(C)NCC(O)COc1ccc(CC(N)=O)cc1 (configuration not stated) | inactive | inactive |
| CCc1cc(C(C)(C)C)c(O)c(C(C)(C)C)c1 | inactive | inactive |
| CCC(C)(O)CCC=C(C)C (configuration not stated) | inactive | inactive |
| CCCCCC | inactive | inactive |
| CCC(C)OC(=O)N1CCCCC1CCO (configuration not stated) | inactive | inactive |
| Cc1cccc(C)c1NC(=O)CN1CCCCCC1 | inactive | inactive |
| CC1=C(C(=O)O)N2C(=O)[C@@H](NC(=O)[C@H](N)c3ccc(O)cc3)[C@H]2SC1 | inactive | inactive |
| O=C1[C@@H]2[C@H]3CC[C@H](C3)[C@@H]2C(=O)N1CCCCN1CCN(c2ncccn2)CC1 | inactive | inactive |
| CCCCCc1ccc(O)cc1 | inactive | inactive |
| O=C(c1ccc(OCCN2CCCCC2)cc1)c1c(-c2ccc(O)cc2)sc2cc(O)ccc12 | inactive | inactive |

| Structure (SMILES) | Potency [1] | Potency [2] |
| --- | --- | --- |
| CS(=O)(=O)CCNCc1ccc(-c2ccc3ncnc(Nc4ccc(OCc5cccc(F)c5)c(Cl)c4)c3c2)o1 | inactive | inactive |
| CC(=O)O[C@@H]1CC2C3CCc4cc(OC(=O)c5ccccc5)ccc4C3CCC2(C)[C@H]1OC(C)=O (some centres not stated) | inactive | inactive |
| O=C1O[C@H]([C@@H](O)CO)C(O)=C1O | inactive | inactive |
| Cc1cc(C)cc([N+](=O)[O-])c1 | inactive | inactive |
| Cc1ccccc1S(=O)(=O)O | inactive | inactive |
| Cc1ccc(N(CC2=NCCN2)c2cccc(O)c2)cc1 | inactive | inactive |
| c1ccc(SSc2ccccc2)cc1 | inactive | inactive |
| CC[C@H](NC(C)C)[C@H](O)c1ccc(O)c2[nH]c(=O)ccc12 | inactive | inactive |
| O=C(c1ccccc1)c1ccc(O)cc1O | inactive | inactive |
| C=CCc1ccc(OC)c(OC)c1 | inactive | inactive |
| Cc1nc2n(c(=O)c1CCN1CCC(c3noc4cc(F)ccc34)CC1)CCCC2 | inactive | inactive |
| CCC(C)(C)C1CCC(OC)CC1 (configuration not stated) | inactive | inactive |
| CCO[Si](CC(C)C)(OCC)OCC | inactive | inactive |
| COc1ccc(N)c([N+](=O)[O-])c1 | inactive | inactive |
| CNC(=O)[C@H]1O[C@@H](n2cnc3c(NCc4cc(Cl)ccc4OCc4cc(C)no4)ncnc32)[C@H](O)[C@@H]1N | inactive | inactive |
| CC(=N\O)/C(C)=N/O | inactive | inactive |
| Clc1cc(Cl)c(Cl)c(Cl)c1Cl | inactive | inactive |
| Cn1c(NCCN(CCO)CCCc2ccc([N+](=O)[O-])cc2)cc(=O)n(C)c1=O | inactive | inactive |
